# rCAG binder – binds r(CAG) RNA repeats | r(CAG) RNA repeat, TO-PRO-1 dye displacement fluorescence | inhibition, % at 3 µM | 1.3% of 370,000 active | AID 651821;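 active means inhibition above the plate cutoff, the mean of all test compounds on that plate plus 3 SD, cut at about 35% in these data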;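 further: 0% = DMSO alone and 100% = 100 µM mitoxantrone as full dye displacement; higher means more dye released from RNA so lower well fluorescence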
# MBD2 inh – inhibitors of human MBD2 binding to methylated oligonucleotide. TR-FRET. inhibition, % at 4.4 µM. 0.31% of 370,000 active. AID 686964; in the data active means inhibition above about 13%
# Target sequence (Q9UBB5 whole entry, looked up): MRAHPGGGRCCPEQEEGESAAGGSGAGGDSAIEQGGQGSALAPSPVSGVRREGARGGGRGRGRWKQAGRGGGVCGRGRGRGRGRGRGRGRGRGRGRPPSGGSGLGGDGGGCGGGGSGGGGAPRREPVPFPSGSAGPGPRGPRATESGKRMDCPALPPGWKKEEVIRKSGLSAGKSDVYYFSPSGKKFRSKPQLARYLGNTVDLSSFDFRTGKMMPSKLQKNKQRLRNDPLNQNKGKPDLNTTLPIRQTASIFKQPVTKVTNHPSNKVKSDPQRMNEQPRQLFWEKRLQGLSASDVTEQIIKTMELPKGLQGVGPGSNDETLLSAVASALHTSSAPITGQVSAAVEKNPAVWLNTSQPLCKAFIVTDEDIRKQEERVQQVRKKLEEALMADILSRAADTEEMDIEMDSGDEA
# ABHD5-PLIN5 inh – blocks binding of human ABHD5 to perilipin-5 | 0.78% of 360,000 active | Split G. princeps luciferase complementation, luminescence, 4 h | inhibition, % at 4 µM | Q00G26+Q8WTS1;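 active means inhibition above the mean inhibition across every tested compound plus 3 SD, cut at about 22% in these data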;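 further: 0% = DMSO only wells and the 100% control is not disclosed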
# UHRF1 binding – human UHRF1 methylated DNA binding inhibitors; UHRF1 binding to methylated oligo, TR-FRET; inhibition, % at 4.4 µM; 0.75% of 370,000 active; AID 687016;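 further: UHRF1 SRA domain binding a hemimethylated CpG hairpin DNA probe; 0% = median of test compound wells and 100% = reference inhibitor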
# PRMT1 inh – PRMT1 (human) inhibition, primary screen. Q99873. recombinant PRMT1, activity-based probe fluorescence polarization. inhibition, % at 2.79 µM. 1.3% of 370,000 active. AID 652257;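 active means inhibition above about 21% made by adding two undisclosed values, limit read from the data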
# LEDGF integ inh – blocks HIV-1 LEDGF/p75-dependent DNA integration. TR-FRET IN-LEDGF/p75 DNA integration, Eu/Cy5. inhibition, % at 3.7 µM. 0.64% of 370,000 active. AID 743269;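 active means inhibition above the screen-wide mean plus 3 SD, cut at about 13% in these data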;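 further: signal is the Cy5 over europium emission ratio at 671 and 618 nm; 0% = plate median of compound wells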
# rCAG bind conf – r(CAG) RNA repeat binding, confirmation | inhibition, % at 3 µM | TO-PRO-1 dye displacement fluorescence | AID 652065 | shares compounds with rCAG binder | 70% of 4,300 active;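 active means inhibition above a per-plate cutoff, the mean inhibition of sample wells plus 3 SD, cut at about 35% in these data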;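 further: loss of TO-PRO-1 fluorescence as compound displaces dye from 1x1 AA loop RNA; 0% = DMSO only wells and 100% = 100 µM mitoxantrone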
# dCAG dye counter – disrupts DNA CAG TO-PRO-1 complex, flagging rCAG hits; shares compounds with rCAG binder; 94% of 4,300 active; d(CAG) DNA oligo TO-PRO-1 dye displacement, fluorescence; inhibition, % at 3 µM;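 active means inhibition above its plate's cutoff, the mean test-well inhibition plus 3 SD, cut at about 4.8% in these data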;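 further: 0% = DNA dye mix with DMSO and 100% = 100 µM mitoxantrone; hits displace the dye from DNA and so lower well fluorescence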
# DNA CAG DR – disrupts DNA CAG TO-PRO-1 complex in dose response; IC50, µM; 20% of 250 active; DNA CAG/GTC duplex TO-PRO-1 dye displacement fluorescence; shares compounds with rCAG binder; in the data active means IC50 below about 10 µM
# PRMT1 confirm – confirmation of human PRMT1 inhibitors; shares compounds with PRMT1 inh; AID 687036; recombinant His-PRMT1, activity-based probe fluorescence polarization; inhibition, % at 2.79 µM; 42% of 3,300 active;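 active means mean inhibition across replicates above the hit cutoff derived for the earlier primary screen, cut at about 22% in these data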
# UHRF1 DNA bind – counter-screen for MBD2 inhibitors: human UHRF1 methylated DNA binding inhibitors; 25% of 1,000 active; shares compounds with MBD2 inh; AID 720530; inhibition, % at 4.4 µM; UHRF1 binding to methylated oligonucleotide, TR-FRET;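 further: UHRF1 SRA domain binding a labeled hemimethylated CpG hairpin DNA; 0% = vehicle only and 100% = reference inhibitor with vehicle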
# MBD2 DBD conf – MBD2-DBD methyl-DNA binding inhibition, TR-FRET confirmation; shares compounds with MBD2 inh; TR-FRET MBD2-DBD binding to methylated oligonucleotide; inhibition, % at 4.4 µM; 26% of 1,000 active; in the data active means inhibition above about 14%
# IN multimer act – counter-screen for LEDGF/p75 integration inhibitors: HIV-1 integrase multimerization activators; shares compounds with LEDGF integ inh; TR-FRET HIV-1 integrase multimerization, biochemical; activation, % at 7.7 µM; 17% of 2,000 active; AID 1053131; in the data active means activation above about 8.9%
# TRFRET interf – TR-FRET optical interference, LEDGF/p75 integration counter-screen. AID 1053135. TR-FRET optical interference counterscreen, HIV-1 IN multimerization. 2,000 tested, under 10 active. shares compounds with LEDGF integ inh. inhibition, % at 7.7 µM;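 active means inhibition above the mean over all tested compounds plus 3 SD, which no compound reached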;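 further: 0% = integrase with antibodies and DMSO and 100% = antibodies without integrase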
# IN-LEDGF confirm – confirmation of HIV-1 LEDGF/p75-dependent integration inhibitors | shares compounds with LEDGF integ inh | TR-FRET LEDGF/p75-dependent HIV-1 integration, biochemical | inhibition, % at 3.7 µM | 36% of 2,000 active | AID 1053136; in the data active means inhibition above about 14%
# Numbers without * were called inactive; i = inactive; / = not tested or not shown; ! = not active in a repeat. This is a sample that favours compounds with a hit; in the whole collection about 4.1% have one here. Unless noted, no stated cut-off is given here; in the data, active means inhibition above about 21%; inactive means the rest.
SMILES,rCAG binder,MBD2 inh,ABHD5-PLIN5 inh,UHRF1 binding,PRMT1 inh,LEDGF integ inh,rCAG bind conf,dCAG dye counter,PRMT1 confirm,IN multimer act,TRFRET interf,IN-LEDGF confirm,others
NS(=O)(=O)c1ccc(NC(=S)NC(=O)/C=C/c2ccco2)cc1,40*,-5,8,18,56*,33*,24,11*,20,13*,-45,38*,
COc1ccc(NC(=O)CSc2sc3c(O)cc(=O)[nH]c3c2C#N)c(OC)c1,63*,30*,-13,56*,66*,16*,27,13*,4,21*,-106,34*,UHRF1 DNA bind=22*;MBD2 DBD conf=12
CC1(C(=O)NS(=O)(=O)c2cccc(OC(F)F)c2)CCN1C(=O)c1ccco1 (centres undefined),3,-4,1,-1,-3,2,/,/,/,/,/,/,
O=C(Nc1ccc(F)cc1)Nc1nc2ncccn2c1-c1ccc(F)cc1,5,-2,/,-4,0,-5,/,/,/,/,/,/,
CC1=C(C)CC(C(=O)Nc2nc(-c3ccc(C)cc3C)c(C)s2)C(C(=O)O)C1 (centres undefined),54*,-4,-4,-1,-3,25*,56*,23*,/,5,-27,0,DNA CAG DR=>30
O=C(Cn1cc(COc2ccc(-n3cccc3)cc2)nn1)NS(=O)(=O)c1ccccc1C(F)(F)F,64*,1,0,7,17,27*,65*,18*,/,1,-5,-14,
CCOC(=O)C1=C(O)/C(=C\c2ccc(CNS(=O)(=O)c3ccc(Br)cc3)o2)N=C1C,37*,-2,13,5,34*,22*,43*,16*,15,3,-11,-3,
CCCCNC(=O)c1ccc2nc(-c3ccco3)c(-c3ccco3)nc2c1,62*,0,14,28*,42*,50*,20,5.8*,48*,6,-28,33*,
COc1cc(NCc2ccccc2O)c2ncccc2c1,4,-1,2,0,18,1,/,/,/,/,/,/,
Nc1c(C(=O)NCC2CCCO2)sc2nc3c(c(-c4ccco4)c12)CC/C3=C\c1ccco1 (centres undefined),60*,21*,12,42*,36*,65*,83*,53*,47*,54*,-193,85*,UHRF1 DNA bind=92*;MBD2 DBD conf=106*
COc1ccc(NS(=O)(=O)c2ccc(Cl)c(NC(=O)c3ccccc3F)c2)cc1,12,3,0,-1,3,-3,/,/,/,/,/,/,
Cc1ccc(S(=O)(=O)NC[C@H]2CN(S(=O)(=O)c3ccc(C)cc3)[C@@H](Cc3ccccc3)CO2)cc1,/,4,/,5,0,-4,/,/,/,/,/,/,
O=C(O)C(c1ccccc1)N1C(=O)/C(=C\c2ccc(O)c(O)c2)SC1=S (centres undefined),42*,-2,-2,1,39*,23*,53*,22*,45*,8,-41,51*,
O=C(NN=Cc1ccccc1O)C(=O)Nc1ccc(F)cc1,4,-1,/,1,-2,-2,/,/,/,/,/,/,
N#C/C(=C\c1ccc([N+](=O)[O-])o1)C(=O)Nc1ccc(F)cc1,52*,-1,15,1,31*,21*,30,14*,11,1,-3,12,
c1coc(-c2nc(-c3ccco3)c(-c3ccco3)nc2-c2ccco2)c1,68*,67*,64*,95*,78*,90*,45*,21*,15,8,-30,82*,DNA CAG DR=6.6*;UHRF1 DNA bind=42*;MBD2 DBD conf=20*
Cc1cccn2c(=O)c3cc(C#N)c(=NC(=O)c4ccccc4)n(Cc4ccco4)c3nc12,36*,0,46*!,6,24*,16*,27,11*,/,-3,15,26*,
Cc1ccc(/C=C2\SC(=S)N(c3cccnc3)C2=O)o1,4,0,7,6,3,-2,/,/,/,/,/,/,
COc1cccc(/C=C2\CCc3ccccc3C2=O)c1,-2,1,7,-3,-1,-2,/,/,/,/,/,/,
CCOC(=O)C1=C(c2ccccc2)N=c2s/c(=C\c3ccco3)c(=O)n2C1c1cccs1 (centres undefined),44*,5,-8,8,23*,16*,29,20*,/,1,-7,23*,
Cc1csc(NC(=O)c2cc(-c3ccco3)nc3ccccc23)n1,44*,5,6,14,24*,26*,46*,20*,/,11*,-56,48*,
O=C(CSc1nnc(-c2ccc(Cl)cc2)n1C1CCCCC1)NN=Cc1c(O)ccc2ccccc12,14,-3,/,-1,2,-1,/,/,/,/,/,/,
Cc1ccc(C)c(NC(=O)CSc2sc3c(O)cc(=O)[nH]c3c2C#N)c1,51*,1,-9,15,55*,3,29,11*,7,/,/,/,
COc1cc2c(c(OC)c1OC)C1(CCCCC1)CC2NCC=C(C)C (centres undefined),-3,-2,/,-1,-1,-1,/,/,/,/,/,/,
C=C1c2cccc(O)c2C(=O)C2C(=O)[C@]3(O)C(=O)C(C(N)=O)C(=O)[C@@H](N(C)C)[C@@H]3[C@@H](O)[C@H]12 (some centres undefined),85*,90*,6,96*,62*,86*,28,10*,22*,37*,-131,52*,UHRF1 DNA bind=11;MBD2 DBD conf=7
CCCCN1CN2Cc3cc(OC)ccc3C2CS1(=O)=O (centres undefined),2,-5,/,-4,0,0,/,/,/,/,/,/,
CCOC(=O)C1=C(N)n2c(s/c(=C\c3ccco3)c2=O)=C(C(=O)OC(C)C)C1c1ccco1 (centres undefined),40*,12,-2,21*,43*,51*,16,7.1*,6,2,-6,-1,
CC(C)(C)S(=O)(=O)N1C[C@@H]2C(=C(CCO)C[C@@H]3C(=O)N(c4ccccc4)C(=O)[C@@H]32)[C@H]1CCO,0,0,/,2,-1,2,/,/,/,/,/,/,

# High-throughput results: PubChem BioAssay, The Scripps Research Institute Molecular Screening Center
